From PubChem
An excerpt weighted towards active compounds, which were near 2% of everything screened.
NPSR antag: neuropeptide S receptor (human) antagonism, cAMP. Q6W5P4. CHO-NPSR cells, cAMP TR-FRET, antagonist mode. Potency, µM (highest dose often 38.3 µM), for the others: at the top dose activity change, negative = inhibition, most hits filed as inhibitors. actives 1% (n = 220,000). AID 1461; further: potency means the concentration at half of the fitted maximal effect; on the % scale 0 is the no-effect control and ±100 the full control effect; nearly all actives have a fitted effect of over 50% in size
Target sequence (Q6W5P4 whole entry, looked up): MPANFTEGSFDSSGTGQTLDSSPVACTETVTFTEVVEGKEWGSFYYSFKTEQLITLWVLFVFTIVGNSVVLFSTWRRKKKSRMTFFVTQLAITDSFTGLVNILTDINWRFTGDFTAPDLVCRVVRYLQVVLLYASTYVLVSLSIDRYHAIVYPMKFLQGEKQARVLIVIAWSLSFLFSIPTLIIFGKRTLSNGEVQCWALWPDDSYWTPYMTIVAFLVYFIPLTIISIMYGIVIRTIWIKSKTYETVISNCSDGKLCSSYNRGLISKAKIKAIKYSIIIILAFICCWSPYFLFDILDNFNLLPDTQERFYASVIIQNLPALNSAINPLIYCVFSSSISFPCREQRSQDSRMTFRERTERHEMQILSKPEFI
PKM2 act: increases activity of human pyruvate kinase M2; P14618; purified PKM2, Kinase-Glo ATP luminescence, activation; response scale: 0% is enzyme alone, no compound; Potency, µM (doses to about 57.5 µM), for the others: at the top dose activation, actives largely listed as activators; actives 0.34% (n = 260,000); AID 1631; further: potency means the concentration at half of the fitted maximal effect; on the % scale 0 is the no-effect control and ±100 the full control effect; nearly all actives have a fitted effect of over 55% in size
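Purified hPK-M2 (>95% pure) converted ADP (0.1 mM final) to ATP with 0.5 mM PEP in 50 mM imidazole pH7.2, KCl, MgCl2, Tween 20, BSA; 1 h at room temperature. ATP detected by Kinase-Glo luminescence.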
ClpP mod: qHTS Assay for Activators of ClpP | AID 651965, 2013 | ATP-dependent Clp protease proteolytic subunit (Bacillus subtilis (strain 168)), P80244 | purified B. subtilis ClpP, FRET peptide cleavage, 20 min | Potency, µM (highest dose often 57.5 µM), inactives show at the highest dose activity change, negative = active | actives 1.9% (n = 340,000); active means well fitted falling curve with a large enough effect; inconclusive means small, poorly fitted or top-dose-only effect; inactive means no such curve, though single readings can be large or run the other way; further: potency means the concentration at half of the fitted maximal effect; the source files actives as falling curves though it sought activators and does not explain the sign; nearly all actives have a fitted effect of over 65% in size
Target sequence (P80244 whole entry, looked up): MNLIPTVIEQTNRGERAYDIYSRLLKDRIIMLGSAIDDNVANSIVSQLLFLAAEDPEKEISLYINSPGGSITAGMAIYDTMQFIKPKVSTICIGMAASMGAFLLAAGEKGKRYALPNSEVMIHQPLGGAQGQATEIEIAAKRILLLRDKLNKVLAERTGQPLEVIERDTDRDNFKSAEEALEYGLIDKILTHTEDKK
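Purified B. subtilis ClpP, 10 microg/mL final in Tris/HCl pH8 with KCl, BSA, glycerol and Tween-20, cleaved an Abz/nitrotyrosine-quenched decapeptide. Fluorescence (ex 320, em 430) was read at 0 and 20 min at room temperature. Delta was normalized to 5.8 microM ADEP and DMSO/no-enzyme controls.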
IL-2 act: activates IL-2 in a cell-based reporter assay; actives 0.065% (n = 360,000); activation, % (series mostly up to about 46 µM); AID 652025; IL-2 activation reporter assay, cell-based qHTS; stimulated with anti-CD3/CD4/CD28 beads; in transgenic mouse T cells; in the data active means activation above about 50%; inconclusive means mostly about 30% to 49%; further: 0% is about no effect
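Using fluorescent plate cytometry, EGFP and DsRed are detected in transgenic mouse T cells stimulated 18 h at 37 degrees C with antibody-coated beads after 60 min compound pretreatment.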
Active calls of the source: *; ? = inconclusive; nt = not tested or not shown; ! = not confirmed by another sample; [ ] = remark or other dose. Unless noted, the call rests on the fitted dose curve; in most records, active means well fitted curve in the direction sought with a large enough effect; inconclusive means small, poorly fitted or top-dose-only effect, or another doubt; inactive means no such curve, though single readings can be large; an effect the other way counts as inactive or inconclusive.

SMILES	NPSR antag	PKM2 act	ClpP mod	IL-2 act
COc1cc(NC(=O)NCC2CCN(Cc3ccccc3C)CC2)cc(OC)c1OC	nt	nt	0%	0
c1ccc(CNc2ccc3ccccc3n2)nc1	8%[46.1 µM]	-4%	28µM*	-1
CC(=O)c1cc(NC(=O)c2cccc(C(F)(F)F)c2)c(=O)oc1/C=C/N(C)C	-10%[46.1 µM]	1%	2%	58*
COc1ccc(C2=Nc3ccccc3N(C(=O)c3cnccn3)C2C(=O)NC2CCCC2)cc1 (stereo unspecified)	nt	nt	-2%	1
O=C(Nc1ccc(-c2nc3ncccc3o2)cc1)c1ccco1	-6%[46.1 µM]	1%	28µM*	0
COC(=O)c1ccccc1NC(=S)NC(NC(=O)c1ccco1)C(Cl)(Cl)Cl (stereo unspecified)	-18%[46.1 µM]	1%	-23%	-1
Cc1ccc(-n2ncc3c(NC4CCCCCC4)ncnc32)cc1Cl	nt	nt	32µM*	nt
O=C(NC(c1ccccc1)c1cnccn1)C1CCN(CCCOc2ccccc2)CC1 (stereo unspecified)	nt	nt	-6%	-1
COc1ccc(Cc2noc(CN(C)CC(O)c3ccccc3)n2)cc1OC (stereo unspecified)	0%	-6%	1%	-6
COc1ccc(Nc2cc3n(c(=O)n2)CCc2cc(OC)c(OC)cc2-3)cc1	nt	nt	0%	-2
CCN(CC)S(=O)(=O)c1ccc(C)c(NC(=S)NNC(=O)C2CC2)c1	22%	7%	25µM*	0
Cc1ccc(Oc2ccc(S(=O)(=O)N3CCOCC3)cc2C(N)=O)c(-n2nc3ccccc3n2)c1	29%[46.1 µM]	0%	32µM*	0
O=C(O)C(Cc1ccccc1)N1C(=O)c2ccccc2C1=O (stereo unspecified)	2%[46.1 µM]	3%	-1%	1
COC(=O)c1cc(-c2c(C)oc3cc(O)ccc3c2=O)c(C)o1	-9%[46.1 µM]	-2%	25µM*	-1
CCC(=O)NCCNC(=O)c1c(SC)nsc1SC	2%[46.1 µM]	3%	-1%	0
O=C(c1ccc(Cl)nc1)N1CCN(C/C=C/c2ccccc2)CC1	13%	2%	nt	0
O=C(NC1CCCC1)c1cccc(Cn2cc([N+](=O)[O-])cn2)c1	0%	3%	16µM*	-3
COc1ccccc1C(=O)NC1=NC(c2ccc(Br)cc2)CC(=O)N1 (stereo unspecified)	nt	nt	32µM*	nt
COCCNC(=O)CC(NS(=O)(=O)c1ccc(NC(C)=O)cc1)C(C)C (stereo unspecified)	-3%[46.1 µM]	9%	32µM*	1
O=C(Nc1ccc(-c2nc3ccccc3o2)cc1)c1ccc2c(c1)OCO2	?	-2%	32µM*	-1
CCC(C)Nc1c2c(nc3c(-c4ccccc4)c(C)nn13)CCC2 (stereo unspecified)	?	-5%	28µM*	0
CC(C)(C)OC(=O)C[C@@H]1C/C=C\C[C@@H](CC(=O)N(CCO)Cc2ccccc2)C(=O)N2CCC[C@H]2COC1=O	nt	nt	0%	-1
CCN(CCO)Cc1cc(=O)oc2cc3c(cc12)CCC3	-17%	-2%	-2%	0
Cc1ccc(C(=O)N2CCCC(C(=O)Nc3cccc(-c4ccc(F)cc4)c3)C2)cn1 (stereo unspecified)	nt	-2%	nt	-4
Cc1ccc(NC(=O)c2oc3ccccc3c2NC(=O)c2ccccc2C)cc1	nt	nt	58%	nt
SMILES	NPSR antag	PKM2 act	ClpP mod	IL-2 act
CCOC(=O)CSc1nc2cc(OCC)ccc2cc1C#N	-1%[46.1 µM]	8%	16µM*	0
Cc1noc(C)c1CSc1nc2sc(C)c(C)c2c(=O)n1-c1ccccc1	-19%[46.1 µM]	0%	3%	-1
CC1=C(C#N)C(c2cccnc2)C2=C(CCCC2=O)N1 (stereo unspecified)	22%	6%	8.9µM*	1
CCCn1cc(S(=O)(=O)c2ccc(C)cc2)c(=O)c2cc(F)c(N3CCCC3)cc21	nt	nt	-6%	nt
Cc1ccc(SCc2nc(N)nc(Nc3ccccc3C)n2)c(C)c1	-23%	-26%	1%	0
O=c1[nH]c2ccccc2c(=O)n1Cc1ccccc1	-11%[46.1 µM]	0%	35µM*	3
O=C(Cc1cccs1)Nc1nnc(-c2ccncc2)s1	-6%[46.1 µM]	15%	28µM*	-1
O=c1[nH]c(NCCCO)nc2c1C1(CCCC1)Cc1ccccc1-2	29%[46.1 µM]	-1%	14µM*	1
CCN(CC(=O)NCc1ccc(F)cc1)C(=O)Cc1ccc(OC)cc1	nt	-9%	16µM*	-1
CC1CCN(C(=O)CN(c2ccc(Cl)c(C(F)(F)F)c2)S(C)(=O)=O)CC1	-17%[46.1 µM]	0%	-4%	-1
CCOC(=O)c1ccc2[nH]c(C)cc(=O)c2c1	5%[46.1 µM]	0%	3.5µM*	0
COc1ccc(S(=O)(=O)N2CCCCCC2)cc1C(=O)Nc1cc(C)ccn1	nt	nt	-7%	-1
COc1cc2[nH]c(=O)n(CCCCCC(=O)N3CC=C(c4ccccc4)CC3)c(=O)c2cc1OC	?	-8%	18µM*	-3
COc1ccc(NC(=O)N(Cc2cc3cc(C)ccc3[nH]c2=O)CC2CCCO2)cc1 (stereo unspecified)	-13%	2%	-18%	1
O=C(OCCNc1ncc(C(F)(F)F)cc1Cl)c1ccc(S(=O)(=O)N2CCOCC2)cc1	7%[7.67 µM]	20µM*	1%	3
O=C(NCCCn1ccnc1)Nc1cccc2ccccc12	6%[46.1 µM]	-2%	32µM*	-1
Cc1ccc(NCC(O)Cn2cnc3c2c(=O)n(C)c(=O)n3C)cc1 (stereo unspecified)	-14%	4%	28µM*	0
COc1ccc(-c2sc3ccc(OC)cc3c2-c2ccc(O)cc2)cc1	nt	nt	28µM*	-1
Cc1ccc(SC/C(O)=C(\C#N)c2nc3ccccc3s2)cc1	-4%[46.1 µM]	-6%	25µM*	0
CCOC(=O)C1(CCOc2ccccc2)CCN(Cc2cc(OC)c3c(c2)OCO3)CC1	39%	1%	nt	-2
[N-]=[N+]=CC(=O)C(Cc1ccccc1)N1C(=O)c2ccccc2C1=O (stereo unspecified)	-8%[46.1 µM]	11µM*	-1%	-2
COc1cccc(NC(=O)CN(C)C(=O)c2cccc(S(=O)(=O)Nc3ccc(C)cc3)c2)c1	nt	nt	-1%	0
CCc1nc(N)c(C#N)c(-c2ccc(F)cc2)c1C	-7%[46.1 µM]	1%	28µM*	0
CCOC(=O)C1=C(C)NC2=C(C(=O)C(C(=O)OCC)C(c3ccco3)C2)C1c1ccccn1 (stereo unspecified)	-8%[46.1 µM]	4%	32µM*	-2
COc1ccc(NC(=O)/C(Cl)=C(/Cl)S(=O)(=O)Cc2ccccc2)cn1	5µM*	1%	9%	-2
CC(=O)Nc1cccc(C(=O)NCc2ccc3c(c2)CCN3C(C)=O)c1	nt	nt	-2%	nt
COc1ccc(-c2cc(C(=O)NCCN3CCOCC3)c3ccccc3n2)cc1OC	nt	0%	-4%	-1
CCOc1ccc(S(=O)(=O)N2CCCCC2)cc1NC(=O)C1CCC1	nt	nt	14µM*	-1
